Measured values published in the supplement of paper PMC6555819.

Columns and labels:
Assay in all cases: PBM binding z-score (relative to random genomic background probes); higher = stronger binding; sequences stand for … in GC…GCGATTGACAGCGTAGAATGAAGG
[1] = tested on: FXR:RXRa (NR concentration 270 nM, RXRa partner concentration 90 nM)
Summary of the method: (§1)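 Ligand-free nuclear receptor dimers were applied to custom Agilent 4×180K protein-binding microarrays whose double-stranded probes carried direct-repeat seeds, single-nucleotide variants, half-site ablations and random human genomic background sequences in 34-nt variable regions. Incubation lasted 1 h. Binding z-scores were computed against the random background probes from regression-normalized fluorescence.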

[2] = tested on: LXRa:RXRa (NR concentration 270 nM, RXRa partner concentration 90 nM)
Summary of the method: as §1

[3] = tested on: LXRa homodimer (NR concentration 270 nM)
Summary of the method: as §1

[4] = tested on: LXRb:RXRa (NR concentration 270 nM, RXRa partner concentration 90 nM)
Summary of the method: as §1

[5] = tested on: LXRb homodimer (NR concentration 270 nM)
Summary of the method: as §1

[6] = tested on: PPARa:RXRa (NR concentration 270 nM, RXRa partner concentration 90 nM)
Summary of the method: as §1

[7] = tested on: PPARg:RXRa (NR concentration 180 nM, RXRa partner concentration 90 nM)
Summary of the method: as §1

[8] = tested on: PPARg:RXRa 270nM:90nM, anti-RXR (NR concentration 270 nM, RXRa partner concentration 90 nM)
Summary of the method: as §1

[9] = tested on: PPARg:RXRa 30nM:10nM, anti-RXR (NR concentration 30 nM, RXRa partner concentration 10 nM)
Summary of the method: as §1

[10] = tested on: PPARg:RXRa 90nM:30nM, anti-RXR (NR concentration 90 nM, RXRa partner concentration 30 nM)
Summary of the method: as §1

[11] = tested on: PPARg:RXRa DBDmut IVT, anti-RXR (DBD mutation: RXRa K156A/R161A, NR concentration 270 nM, RXRa partner concentration 90 nM)
Summary of the method: as §1

[12] = tested on: PPARg:RXRa IVT, anti-PPARg (NR concentration 270 nM, RXRa partner concentration 90 nM)
Summary of the method: as §1

[13] = tested on: PPARg DBDmut:RXRa IVT, anti-PPARg (DBD mutation: PPARg1 K132A/R137A, NR concentration 270 nM, RXRa partner concentration 90 nM)
Summary of the method: as §1

[14] = tested on: PPARg DBDmut IVT, anti-PPARg (DBD mutation: PPARg1 K132A/R137A, NR concentration 270 nM)
Summary of the method: as §1

[15] = tested on: PPARg homodimer (NR concentration 180 nM)
Summary of the method: as §1

[16] = tested on: PXR homodimer (NR concentration 270 nM)
Summary of the method: as §1

[17] = tested on: RARa:RXR (NR concentration 270 nM, RXRa partner concentration 90 nM)
Summary of the method: as §1

[18] = tested on: RARa homodimer (NR concentration 270 nM)
Summary of the method: as §1

[19] = tested on: RARb:RXRa (NR concentration 270 nM, RXRa partner concentration 90 nM)
Summary of the method: as §1

[20] = tested on: PXR:RXRa (NR concentration 270 nM, RXRa partner concentration 90 nM)
Summary of the method: as §1

Sequence | PBM binding z-score [1] | PBM binding z-score [2] | PBM binding z-score [3] | PBM binding z-score [4] | PBM binding z-score [5] | PBM binding z-score [6] | PBM binding z-score [7] | PBM binding z-score [8] | PBM binding z-score [9] | PBM binding z-score [10] | PBM binding z-score [11] | PBM binding z-score [12] | PBM binding z-score [13] | PBM binding z-score [14] | PBM binding z-score [15] | PBM binding z-score [16] | PBM binding z-score [17] | PBM binding z-score [18] | PBM binding z-score [19] | PBM binding z-score [20]
TGTCAGAGTTCAAAGGTAACGTAAGTATCCACAC | 7.14 | 6.58 | 4.05 | 4.65 | 1.22 | 5.88 | 7.19 | 6.65 | 3.88 | 5.98 | 0.11 | 3.16 | 0.991 | 1.01 | 2.95 | 5.44 | 7.02 | -0.164 | 4.47 | 
CCTAGTTGGTCAAGGTAACACACGCTATAGGTAC | 0.638 | 0.459 | 0.594 | 0.713 | 0.295 | 0.749 | 1.08 | 1.32 | 0.57 | 0.891 | 1.65 | 1.92 | 0.633 | 0.573 | 1.25 | 0.51 | 0.946 | 1.13 | 1.26 | 
CGGACTAGGTCACCAGGACAGTGAAGAGGTTGGA | 3.78 | 2.23 | -0.177 | 1.34 | -0.742 | 4.41 | 8.1 | 6.5 | 4.18 | 5.97 | 7.92 | 8.27 |  | 0.234 | 1.95 | -0.197 | 2.09 | -0.221 | 4.15 | 1.24
ACTATCAGGCCAAGGGTCACTCAAGATTAGTCCG | 2.77 | 3.13 | 0.488 | 2.87 | 0.938 | 4.54 | 7.66 | 7.12 | 6.22 | 7.87 | 1.26 | 3.82 | 0.909 | 0.584 | 3.28 | 0.337 | 4.42 | 1.45 | 3.72 | 
ATATGTAGGTTACATCGGGGTCATTCAGGCTATG | 4.88 | 5.89 | 3.8 | 4.91 | 1.46 | 5.71 | 7.19 | 6.35 | 4.23 | 5.65 | 7.87 | 7.63 | 3.44 | 3.24 | 3.92 | 10.3 | 7 | 1.93 | 3.25 | 
AGTCAAAGTTCAGGACGAGGTCACGTAAAGCACG | 6.35 | 5.87 | 4.71 | 4.87 | 0.736 | 5.46 | 6.17 | 6.26 | 2.76 | 4.97 | 0.746 | 3.73 | 0.593 | 0.7 | 5.05 | 7.95 |  | 2.01 |  | 
ATCGAAAGGTCGAAGGTGAGTCTACCCACCCGAA | 4.39 | 3.59 | -0.0971 | 2.87 | 0.861 | 4.78 | 4.36 | 5.19 | 2.51 | 4.21 | 0.133 | 2.34 | 0.449 | 0.43 | 1.56 | 0.264 | 4.57 | -0.143 | 3.74 | 
ATCGAAAGGTCGAAGGTGACTATACCCACCCGAA | 4.54 | 3.72 | 0.344 | 3.07 | 0.925 | 4.92 | 5.16 | 5 | 2.71 | 4.38 | 0.283 | 2.43 | 0.926 | 0.616 | 2.37 | 0.106 | 4.31 | 0.973 | 3.79 | 
CGAACTAGGTCAAAGGATAGTGAAAGGCGACGTA | 3.37 | 2.22 | -0.4 | 1.58 | -0.272 | 4.93 | 8.97 | 7.71 | 6.95 | 8.35 | 8.11 | 8.26 |  | 0.867 | 1.36 | -0.152 | 1.9 | 0.167 | 3.62 | 1
ATATGTAGGTTAGGGTCATTAAGAAAGTAGGGAA | 4.6 | 3.41 | 1.04 | 4.44 | 1.52 | 5.58 | 7.9 | 6.59 | 4.1 | 6.14 | 6.33 | 6.81 |  | 3.64 | 3.28 | 1.85 | 4.79 | 1.97 | 3.32 | 3.9
CGAACTAGGTCAAAGGACAGTTAAAGGCGACGTA | 4.01 | 2.69 | 0.333 | 1.95 | -0.158 | 5.58 | 10.5 | 8.8 | 7.97 | 9.57 | 7.76 | 8.44 |  | 1.12 | 2.07 | 0.165 | 2.42 | 0.332 | 4 | 1.32
GATACAGGGTCAGCTTGAGGCCAGAGTATGGAAA | 4.2 | 2.37 | -0.58 | 2.03 | -0.747 | 3.98 | 2.71 | 2.81 | 0.493 | 1.56 | 1.23 | 2 | -0.407 | -0.636 | 1.71 | -0.346 | 3.44 | -0.0727 | 3.72 | 
CGTCCAAGGTCATAGGAGTTCAGTGAAGACAGAT | 7.7 | 7.41 | 5.13 | 5.15 | 0.66 | 5.9 | 4.86 | 5.44 | 1.9 | 4.2 | 3.09 | 4 | 1.39 | 0.8 | 5.14 | 10.9 | 5.59 | 2.08 | 5.31 | 
CGAACTAGGTCGAAGGACAGTGAAAGGCGACGTA | -0.0707 | -0.21 | -0.395 | -0.3 | -1.11 | 2.52 | 5.13 | 5.69 | 2.98 | 5.61 | 4.92 | 5.17 |  | -0.201 | 0.0184 | -0.851 | -0.0163 | -0.8 | 1.18 | -0.467
CGAACTAGGTCACCAGGACAGTGACGAGGTTGGA | 4.27 | 2.44 | -0.221 | 1.53 | -0.75 | 5.17 | 8.62 | 6.98 | 4.41 | 6.34 | 8.26 | 8.82 |  | 1.73 | 1.63 | -0.0254 | 2.69 | 0.339 | 4.38 | 1.66
